Test results from the supplement of paper PMC5662767.
Counter-ions that a name gives are not always drawn.

test system: Drosophila S2 cl14 SmoIP sensor cells; assay: normalized SmoIP GFP fluorescence (untreated unstimulated = 0%, untreated Hh-stimulated = 100%); higher = more Smo activation sensor fluorescence; conditions: stimulation: Hh conditioned medium (+Hh); compound concentration: 2 uM; 24 h
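Further: flow cytometry read-out as median GFP intensity of gated cells, compounds added 30 min before Hh-conditioned or mock medium, mock-treated cells serving as unstimulated baseline.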

In order of falling “normalized SmoIP GFP fluorescence” value:
1. O=C(NC1CCOCC1)c1ccc(-c2cc(-c3c[nH]nc3-c3ccccn3)ccn2)cc1  168%
2. CCN1CCN(Cc2ccc(Nc3ncc(F)c(-c4cc(F)c5nc(C)n(C(C)C)c5c4)n3)nc2)CC1  158%
3. C[C@@H]1CN(CC(=O)Nc2ccc3c(c2)Cc2cccc(-c4cc(=O)cc(N5CCOCC5)o4)c2S3)C[C@H](C)O1  147%
4. C[C@@H](NCCc1ccc(O)cc1)[C@@H](O)c1ccc(O)cc1 [Ritodrine-hydrochloride-Yutopar]  144%
5. O=C1c2ccccc2C(=O)c2c1ccc(O)c2O [Alizarin]  141%
6. CS(=O)(=O)N1CCc2c(-c3cnc(N)nc3)nc(N3CCOCC3)nc21  134%
7. O=C(NOCC(O)CO)c1cc(Br)c(F)c(F)c1Nc1ccc(I)cc1F (stereo not given)  132%
8. Cc1cc(-c2ncc(CC(=O)Nc3ccc(-c4cnccn4)cn3)cc2C)ccn1  130%
9. CCCNS(=O)(=O)Nc1ncnc(OCCOc2ncc(Br)cn2)c1-c1ccc(Br)cc1 [macitentan]  126%
10. Cc1nc(Nc2ncc(C(=O)Nc3c(C)cccc3Cl)s2)cc(N2CCN(CCO)CC2)n1 [Dasatinib]  126%
11. CC(C)(O)[C@H]1CC[C@@](C)([C@H]2[C@@H](O)C[C@@]3(C)[C@@H]4C[C@H](O[C@@H]5O[C@H](CO)[C@@H](O)[C@H](O)[C@H]5O)[C@H]5C(C)(C)[C@@H](O[C@@H]6OC[C@@H](O)[C@H](O)[C@H]6O)CC[C@@]56C[C@@]46CC[C@]23C)O1 [astragaloside-a]  120%
12. Cc1cnc(-c2cnc(NCCNc3ccc(C#N)cn3)nc2-c2ccc(Cl)cc2Cl)[nH]1  118%
13. CCOC(=O)C1=C(C)NC(C)=C(C(=O)OC)C1c1cccc([N+](=O)[O-])c1 (stereo not given) [Nitrendipine]  117%
14. CN(C)CCOc1ccc(-c2nc(-c3ccncc3)c(-c3ccc4c(c3)CC/C4=N\O)[nH]2)cc1  114%
15. CCCSc1nc(N[C@@H]2C[C@H]2c2ccc(F)c(F)c2)c2nnn([C@@H]3C[C@H](OCCO)[C@@H](O)[C@H]3O)c2n1 [ticagrelor]  113%
16. O=C(C[S+]([O-])Cc1ccco1)NC/C=C\COc1cc(CN2CCCCC2)ccn1 (stereo not given) [lafutidine]  113%
17. O=C(O)CCCCC(CCSCc1ccccc1)SCc1ccccc1 (stereo not given)  112%
18. CNC(=O)c1cc(Oc2ccc(NC(=O)Nc3ccc(Cl)c(C(F)(F)F)c3)cc2)ccn1 [Sorafenib-Tosylate]  112%
19. NC(N)=N/N=C/c1c(Cl)cccc1Cl [guanabenz-wy-8678-acetate]  112%
20. Cc1ccc(-c2cc(C(F)(F)F)nn2-c2ccc(S(N)(=O)=O)cc2)cc1 [Celecoxib]  111%
21. CNCCC(Oc1ccc(C(F)(F)F)cc1)c1ccccc1 (stereo not given) [Fluoxetine-hydrochloride]  111%
22. Cc1cc(/C=C/C#N)cc(C)c1Nc1ccnc(Nc2ccc(C#N)cc2)n1 [rilpivirine]  110%
23. NC12CC3CC(CC(C3)C1)C2 [Amantadine-hydrochloride(Symmetrel)]  110%
24. CN(C)CC[C@H](CSc1ccccc1)Nc1ccc(S(=O)(=O)NC(=O)c2ccc(N3CCN(Cc4ccccc4-c4ccc(Cl)cc4)CC3)cc2)cc1[N+](=O)[O-]  109%
25. COc1ccc2c(c1)c(CC(=O)N1CCOCC1)c(C)n2C(=O)c1ccc(Cl)cc1  108%
26. O=c1cc(-c2ccccc2)oc2cc(O)c(O)c(O)c12 [Baicalein]  108%
27. O=c1cc(N2CCOCC2)oc2c(-c3ccccc3)cccc12  108%
28. CNC(=O)c1ccc(-c2cnc3ncc(Cc4ccc5ncccc5c4)n3n2)cc1F  107%
29. O=C1C[C@@H](c2ccc(O)cc2)Oc2cc(O)cc(O)c21 [Naringenin]  106%
30. CN(C)CC/C=C1/c2ccccc2Sc2ccc(Cl)cc21 [Chlorprothixene]  106%
31. O=C(Nc1ccccc1)N1CCN(c2nc(-c3ccccc3)ns2)CC1  104%
32. C#C[C@]1(OC(C)=O)CC[C@H]2[C@@H]3CCC4=C[C@@H](OC(C)=O)CC[C@@H]4[C@H]3CC[C@@]21C [ethynodiol-diacetate]  100%
33. O=C(c1cncc(Br)c1)N1CCC(N2CCCC2)CC1  98.8%
34. COc1ccc(-c2cc3c(C)nc(N)nc3n([C@H]3CC[C@H](OCCO)CC3)c2=O)cn1  87.2%
35. CC(C)(C)NC(=O)[C@H]1CC[C@H]2[C@@H]3CC[C@H]4NC(=O)C=C[C@]4(C)[C@H]3CC[C@]12C [Finasteride]  77.5%
